This is a sample that favours compounds with a hit; in the whole collection about 28% have one here.
CYP2C9 act: increases human cytochrome P450 2C9 activity; P11712; recombinant CYP2C9, luciferin-H conversion, luminescence; hits give high values; factor 1 = untreated enzyme, 0 = blocked; activation factor at 5 µM; hit rate 1.4% among 96,000; AID 1024;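 active = activation factor of 2 or more for CYP2C9 at a 5 µM dose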;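 also: 0 = sulfaphenazole-blocked wells and 1 = vehicle-only wells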
DAT uptake mod: modulates human dopamine transporter uptake under cocaine. B-score at 10 µM. hit rate 1.3% among 110,000. LLC-PK1 hDAT cells, [14C]-dopamine uptake with cocaine IC80; actives deviate in either direction. Q01959. AID 449768;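 active = Z score or B-score, a plate-position-corrected score, falls beyond the plate's 99.7% confidence bounds, in either direction; inactive = both scores lie inside the 99.7% bounds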;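 also: scored against the spread of the other compound wells on the same plate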
D1 allo mod: allosteric modulators of human D1 dopamine receptor. P21728. hit rate 5.9% among 58,000. B-score at 10 µM. HEK293 D1, CRE-luciferase, dopamine EC30 potentiation; actives deviate in either direction. AID 641;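 active = luminescence count or its row- and column-corrected plate score outside the 99.7% band of the plate's sample wells, on either side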
Target sequence (P21728 whole entry, looked up): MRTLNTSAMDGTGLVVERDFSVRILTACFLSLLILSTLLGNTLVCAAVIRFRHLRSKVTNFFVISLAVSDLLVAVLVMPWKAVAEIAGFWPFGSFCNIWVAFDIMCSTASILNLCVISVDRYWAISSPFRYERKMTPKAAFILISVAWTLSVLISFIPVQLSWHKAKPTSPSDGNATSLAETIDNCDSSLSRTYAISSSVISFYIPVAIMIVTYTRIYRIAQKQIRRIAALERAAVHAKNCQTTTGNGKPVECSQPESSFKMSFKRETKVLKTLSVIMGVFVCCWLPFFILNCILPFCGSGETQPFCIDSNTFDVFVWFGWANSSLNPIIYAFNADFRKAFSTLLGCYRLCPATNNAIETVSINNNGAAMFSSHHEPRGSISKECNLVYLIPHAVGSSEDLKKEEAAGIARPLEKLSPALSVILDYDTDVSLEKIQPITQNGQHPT
CYP2C9 inhib: blocks human cytochrome P450 2C9 | P11712 | CYP2C9 Supersomes, luciferin-H conversion, luminescence | inhibition, % at 5 µM | hit rate 20% among 96,000 | AID 777;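 active = blocking of liver enzyme CYP2C9 beyond about 50% at 5 µM, limit read from the data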
CYP2C19 activ: cytochrome P450 2C19 (human) activation | activation factor at 5 µM | 96,000 tested, under 10 active | AID 1025 | recombinant CYP2C19, luciferin-H EGE luminescence; hits give high values; 0 = fully inhibited enzyme, 1 = untreated enzyme;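 active = activation factor of at least 2 at 5 µM in the primary screen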;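 also: 0 = wells with 2.5 mM tranylcypromine and 1 = vehicle-only wells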
CYP2C19 inh: human CYP2C19 inhibition | CYP2C19 Supersomes, luciferin-H EGE luminescence, 30 min | inhibition, % at 5 µM | hit rate 21% among 96,000;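 active = CYP2C19 inhibition above a set limit at 5 µM in the primary screen, cut at about 50% in these data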;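 also: plate controls were negative control wells for no effect and 2.5 mM tranylcypromine positive control for full effect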
The depositor's hits bear a star; . = no result given.

SMILES	CYP2C9 act	DAT uptake mod	D1 allo mod	CYP2C9 inhib	CYP2C19 activ	CYP2C19 inh
CCCCn1c(O)c(C(C)=NC(Cc2c[nH]c3ccccc23)C(=O)OC)c(=O)[nH]c1=O (stereo not drawn)	0	2.7*	-0.68	97*	0	95*
CC(=O)C1(c2ccccc2)CCNCC1	0.9	-0.25	-1.6	5	1	1
COC(=O)c1ccc(COc2cc(C)cc3oc(=O)c4c(c23)CCCC4)o1	0	0.0037	0.49	98*	0.2	79*
O=c1c2ccccc2nc(-c2ccccc2)n1-n1cccc1	0.4	0.2	2.2	57*	0.5	53*
Cc1ccc(CS(=O)(=O)Cc2ccc(C(=O)N3CCC4(CC3)OCCO4)o2)cc1	0.8	0.29	0.47	19	1	1
ClCCNc1nc2ccc(Cl)cc2[nH]1	0.9	-0.2	.	12	0.7	27
O=C(c1cc2c(s1)CCCCCC2)N1CCC2(CC1)OCCO2	0.3	1	0.64	73*	0	97*
CCCCn1c(O)c(C(C)=NCCN2CCCCC2)c(=O)[nH]c1=O	1	-2.2	-0.98	4	1	3
Fc1ccc(CCNCc2ccccc2Cl)cc1	0.9	0.012	.	10	0	96*
COc1ccccc1N1CCN(Cc2c(F)cccc2Cl)CC1	0.3	0.87	0.17	68*	0	97*
FC(F)(F)c1ccc2c(c1)ncn2C1CCN(Cc2nnnn2C2CCCCC2)CC1	0.3	1.1	1.1	69*	0.1	88*
CN1C(=O)C(Cc2ccc3c(c2)OCO3)C(=O)N(C)C1=O	0.9	0.47	-0.26	12	0.6	43
COc1ccc(Nc2ncc(C(=O)N3CCC4(CC3)OCCO4)c3ccccc23)cc1	0.9	0.96	-0.75	14	0.8	23
CCCCCCn1c(O)c(C(C)=NC)c(=O)[nH]c1=O	0.4	0.61	.	61*	0.2	83*
CC(N=Cc1c(O)[nH]c(=O)[nH]c1=O)c1ccccc1 (stereo not drawn)	0.8	0.014	-0.43	18	0.9	11
CC1CN=C(NCc2ccccc2)S1 (stereo not drawn)	1.1	-0.0096	.	-6	1	5
CCc1sc(C(=O)N2CCC3(CC2)OCCO3)cc1Br	1.7	0.074	0.62	-65	0	96*
OC1(CN2CCOCC2)C2CC3CC(C2)CC1C3 (stereo not drawn)	1.3	-0.15	.	-30	1	4
O=C(c1ccc2c(c1)ncn2C1CCCCC1)N1CCC2(CC1)OCCO2	1.1	1.7	0.4	-10	1	5
COC(=O)C1=C(c2ccccc2)C[C@@H]2CC[C@H]1N2C(=O)NCc1cccc2ccccc12	.	-0.087	.	.	.	.
CC(=NCc1cccnc1)c1c(O)n(-c2ccccc2C)c(=O)[nH]c1=O	0.4	0.34	.	60*	0.2	84*
O=C(COc1ccc(Cl)cc1Cl)N1CCN(C/C=C/c2ccccc2)CC1	0.4	0.4	.	56*	0.6	43
O=c1c2ccccc2nc(-c2ccccc2)n1-c1ccncc1	0.9	-0.21	.	8	0.8	21
O=P(Nc1ccccc1)(Nc1ccccc1)Oc1cccc(Cl)c1	0.5	0.35	.	51*	0.5	47
Cc1nc2cc(C(F)(F)F)ccc2n1C1CCN(Cc2nnnn2Cc2ccc3c(c2)OCO3)CC1	0.1	.	0.81	92*	0.4	57*
SMILES	CYP2C9 act	DAT uptake mod	D1 allo mod	CYP2C9 inhib	CYP2C19 activ	CYP2C19 inh
Cc1ccc(-n2nc(C)cc2NC(=O)COc2cc(C)cc3oc(=O)c4c(c23)CCC4)cc1	0.2	0.73	.	80*	0.8	25
O=C1C2CCCN2C(c2cccnc2)N1c1nccs1 (stereo not drawn)	1	.	-0.25	-2	1.1	-7
CC(O)(CS(=O)(=O)c1ccccc1)C(=O)Nc1cccc(C(F)(F)F)c1 (stereo not drawn)	1	-0.4	.	5	0.3	69*
C=C(C=O)C[C@@H]1C[C@H](O)C2OC3C[C@]4(C)OC5/C=C\CC6OC7C(CC=CCC6OC5CCCC4OC3CC2O1)OC1CC2OC3CC(=O)OC3C[C@@H](C)C[C@@]2(C)OC1C[C@@H]7C (stereo partly drawn)	.	-0.37	.	.	.	.
CC(C)c1oc(=O)cc2c1[C@@H](O)[C@H]1OC(=O)[C@@]3(C)C[C@@H](O)[C@@H](O)[C@@]2(C)C13 (stereo partly drawn)	.	-0.68	.	.	.	.
CC(=O)c1ccc2c(c1)C1C(Cl)C(Sc3ccccc3[N+](=O)[O-])CC1C(c1ccccc1)N2 (stereo not drawn)	0.3	1.4	.	74*	0.6	44
CCOP(=O)(C#CC(C)(C)C)C1(O)CCCCC1 (stereo not drawn)	1.1	1.5	0.3	-10	1.1	-14
C/C(=C\c1ccc(N(C)C)cc1)[N+](=O)[O-]	1.3	.	.	-32	0.8	18
CC(O)(CS(=O)(=O)c1cccc(C(F)(F)F)c1)C(=O)Nc1ccc(C(F)(F)F)cc1 (stereo not drawn)	0.5	1.6	.	47	0.2	83*
CC(C)N1OC2CC1c1nc3ccccc3n1C2 (stereo not drawn)	.	-1.4	.	.	.	.
Cc1ccc(S(=O)(=O)Cc2ccc(C(=O)N3CCC4(CC3)OCCO4)o2)cc1	0.3	0.31	-0.36	70*	0.4	62*
COc1ccccc1N1CCN(Cc2ccc(Br)s2)CC1	0.2	-0.25	-0.62	78*	0.1	94*
O=C(Nc1ccc(Br)cc1)c1nn(C23CC4CC(CC(C4)C2)C3)cc1Br	0.7	3*	.	34	0.8	20
O=C1NCN(c2ccccc2)C12CCNCC2	1.1	0.79	0.065	-6	0.1	89*
Cc1c(C(=O)N2CCC3(CC2)OCCO3)sc2ncnc(N3CCN(c4ccccn4)CC3)c12	0.1	1.1	-6.7*	87*	0.4	62*
CN1CCC(N(C)c2ncnc3ccc(Br)cc23)CC1	1	-0.14	-4.3*	-3	1	-2
CN1CCN(c2ncnc3ccc(Br)cc23)CC1	1.1	-0.055	-2.3	-8	1	1
COC(=O)C1=C(c2ccc(S(C)(=O)=O)cc2)C[C@@H]2CC[C@H]1N2C(=O)NCc1ccc(C(F)(F)F)cc1	.	1.1	.	.	.	.
COc1cc(CN2CCN(c3cc(C)ccc3C)CC2)ccc1O	0.7	1.5	-1.7	33	0.4	56*
COc1cc(Br)cc(CN2CCN(C)CC2)c1O	1.1	0.9	-0.99	-7	1	2
CN(C)c1ccc(C(=O)c2ccc(N(C)C)cc2)cc1	2.2*	-1.4	.	-116	0.3	66*
Cc1nc2cc(C(F)(F)F)ccc2n1C1CCN(Cc2nnnn2Cc2cccs2)CC1	0.2	2	0.22	79*	0.8	24
CCOC(=O)C1(c2ccccc2)CCN(CCC(C#N)(c2ccccc2)c2ccccc2)CC1	.	0.39	.	.	.	.
C#CCOCOCC#CCN(CC)CC	1	1.2	.	-1	0.9	8
Cc1cc(OCC(=O)Nc2c(C)n(C)n(-c3ccccc3)c2=O)c2c3c(c(=O)oc2c1)CCC3	1	.	-0.067	-2	0.9	10

Compound activity: PubChem BioAssay, several laboratories
